Laboratory results as given in PubChem BioAssay AID686978 (National Center for Advancing Translational Sciences (NCATS), 2013).
In all, about 420,000 compounds went through this assay and about 64,000 (15%) were called active. Roughly 27% stayed inconclusive and do not appear here. These entries were drawn from the full list. Values without a mark were called inactive. Calls come from the whole dose curve; as a rule, active = well fitted inhibition curve with a large enough effect; inconclusive = small, poorly fitted or top-dose-only effect; inactive = flat fitted curve, though single readings scatter.

Experiment: qHTS for Inhibitors of human tyrosyl-DNA phosphodiesterase 1 (TDP1): qHTS in cells in absence of CPT; note: nearly all actives have a fitted effect of over 55% in size
Conditions: DT40 Tdp1-/- hTDP1 cells, no CPT, ATP luminescence, 48 h; activity change, negative = growth inhibition: at 46.2 µM (top of the series)
How it was run: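 Compound effects on proliferation are scored in DT40 Tdp1-/-;hTDP1 cells in the absence of CPT. ATP levels (CellTiter-Glo luminescence) are recorded after a ≥48 hr, 37 °C incubation.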
% is set by controls: 0 for no effect and ±100 for the full control effect; potency is the fitted concentration of half-maximal effect.

Row | Structure (SMILES) | activity change, negative = growth inhibition [%] | Potency
1 | O=C(CSc1nccn1Cc1ccc(Cl)cc1)NCc1ccccc1 | – | 29.1 µM (active)
2 | O=C(NCC(=O)N(CC1CCCO1)C(C(=O)NC1CCCCC1)c1ccccc1)c1ccco1 (stereo not drawn) | -2.93 | –
3 | COc1ccccc1CNCc1ccc(C(=O)O)s1 | 1.39 | –
4 | Cc1ccc(C(=O)CS(C)(=O)=O)cc1 | -5.59 | –
5 | Cn1ncc2c(Nc3cccc4ccccc34)ncnc21 | -26.8 | –
6 | COC(=O)C(C)NC(=O)COc1ccc2ccccc2c1 (stereo not drawn) | -13.9 | –
7 | O=S1(=O)CC(NCc2ccccc2)C(Nc2ccc(Cl)cc2)C1 (stereo not drawn) | 1.7 | –
8 | Cc1c(C(=O)N(C)C)sc2c1c(=O)n(-c1ccc(F)cc1)c(=O)n2CC(=O)N(C)c1ccccc1 | -0.482 | –
9 | O=C(NCCCNC(=O)NC1CCCCC1)NC1CCCCC1 | -15.5 | –
10 | COc1ccc(OCC(=O)NCCS(=O)(=O)N2CCN(c3ccc(F)cc3)CC2)cc1 | 7.95 | –
11 | COc1cccc(CNC(=O)CCC(=O)N2CC3CCCN3c3ccccc32)c1 (stereo not drawn) | – | 16.4 µM (active)
12 | CC1(c2ccc(Cl)cc2)NC(=O)N(CC(=O)c2ccc3c(c2)OCO3)C1=O (stereo not drawn) | -5.62 | –
13 | CCCn1c(N)c(C(=O)CSc2nnc(Cc3cccs3)n2C2CC2)c(=O)[nH]c1=O | -20.6 | –
14 | COCCNC(=O)CN1C(=O)CSc2ncccc21 | 0.779 | –
15 | COc1ccc(C2C(=O)N(C3CCCCC3)CC(=O)N2Cc2ccccc2Cl)cc1OC (stereo not drawn) | -3.49 | –
16 | O=C(COc1nc2ccccc2nc1N1CCOCC1)NCC(F)(F)F | -14.5 | –
17 | Cc1cccc(CN2CCC(n3nccc3NC(=O)c3ccccc3C)CC2)n1 | 0.0568 | –
18 | CCOCCCNC(=O)C(NC(=O)CNC(=O)c1ccccc1)c1ccc(C)cc1 (stereo not drawn) | -23.2 | –
19 | CCCCSc1[nH]c(=O)c(C(=O)OCC)cc1C#N | -13.7 | –
20 | O=[N+]([O-])c1ccc(N(CCO)Cc2ccccc2)c([N+](=O)[O-])c1 | -59 | –
21 | O=[N+]([O-])c1ccc(C=NN=Cc2ccc([N+](=O)[O-])cc2)cc1 | -11.9 | –
22 | O=C(NC(=S)Nc1ccccc1C(=O)O)c1ccc(-c2ccc(Br)cc2)o1 | -10.9 | –
23 | N#Cc1cccc(-c2ccc3ncnc(NCc4cccs4)c3c2)c1 | – | 23.1 µM (active)
24 | Cc1ccc(CNC(=O)C(=O)c2cn(CC(=O)N3CCOCC3)c3ccccc23)cc1 | 13.1 | –
25 | COc1cccc(CNCc2c(C(=O)O)n(Cc3ccc(C)cc3)c3cc(C)ccc23)c1OC | – | 16.4 µM (active)
26 | Cc1ccc(/C=C2\SC(=S)N(CCC(=O)Nc3ccc(O)cc3)C2=O)cc1 | -12.5 | –

Row | Structure (SMILES) | activity change, negative = growth inhibition [%] | Potency
27 | O=C(COc1ccc(S(=O)(=O)N2CCCC2)cc1[N+](=O)[O-])N1CCCCC1 | -19.5 | –
28 | Cc1c(CCOC(=O)CC23CC4CC(CC(C)(C4)C2)C3)sc[n+]1Cc1ccc([N+](=O)[O-])cc1 | – | 18.4 µM (active)
29 | CCCNC(=O)c1c(Cl)cnn1-c1ccc(C)cc1 | -16 | –
30 | CC(CCc1ccccc1)NC(=O)c1ccc(Br)o1 (stereo not drawn) | -26.8 | –
31 | O=C(N/N=C/c1c(Cl)[nH]c2ccccc12)c1sc2ccccc2c1Cl | – | 13 µM (active)
32 | O=C(CN1CCCCCC1)NCCN1C(=O)S/C(=C\c2ccccc2Cl)C1=O | -24 | –
33 | Cn1c(N)cc(=O)n(C)c1=S | -14 | –
34 | COCCNC(=O)C(c1ccc(C)o1)N(Cc1ccccc1)C(=O)Cn1nnc2ccccc21 (stereo not drawn) | -18.4 | –
35 | CC1=C(C/C=C(\C)CCCC(C)CCCC(C)CCCC(C)C)C(=O)c2ccccc2C1=O (stereo not drawn) | -7.3 | –
36 | COc1ccc2oc(N)c(C=O)c(=O)c2c1 | 0.424 | –
37 | COc1ccc(-c2nc(S(=O)(=O)c3ccccc3)c(N3CCCCC3)o2)cc1 | – | 18.4 µM (active)
38 | CC(C)(O)CCC(O)[C@@](C)(O)C1CC[C@]2(O)C3=CC(=O)C4CC(O)C(O)C[C@]4(C)C3CC[C@]12C (stereo partly drawn) | -4.62 | –
39 | CC(C)(C)N1C(=O)[C@H]2[C@@H](c3ccc(Br)cc3)N3C(=O)N(c4cccc(Cl)c4)C(=O)[C@@]3(C)[C@H]2C1=O | -29.3 | –
40 | CC(C)Oc1ccc(C(=O)NCC(=O)Nc2ccc3c(c2)CCC3)cc1 | -11.2 | –
41 | CCS(=O)(=O)n1nc(-c2ccccc2)nc1SCc1ccccc1 | -12.3 | –
42 | Cc1cc(C)cc(N)c1 | -1.73 | –
43 | Cc1ccc(CNC(=O)CCC(=O)N2Cc3ccccc3Oc3ncccc32)cc1 | -21.9 | –
44 | O=C(NC1CCCCC1)n1c(=O)oc2cc(S(=O)(=O)N3CCCCC3)ccc21 | -4.25 | –
45 | Cc1ccc(S(=O)(=O)N2CCOCC2)cc1C(=O)NCc1ccc(F)cc1 | -15.7 | –
46 | Cc1ccc(C)c(NC2=NCC(=O)N2c2ccc3c(c2)OCCO3)c1 | -0.0277 | –
47 | CCOc1ccc(OCC)c(-c2c(=O)n(OCc3ccc(Cl)cc3)c3ccccc3[n+]2[O-])c1 | – | 8.2 µM (active)
48 | CN(Cc1ccccc1)c1ccc(/C=C/c2ccnc3ccccc23)cc1 | – | 12.6 µM (active)
49 | CCC(=O)NC(Nc1cc(C)ccn1)(C(F)(F)F)C(F)(F)F | -7.28 | –
50 | O=C(O)CCN(Cc1ccccc1)S(=O)(=O)c1c(Cl)cccc1Cl | 12.7 | –
51 | COc1cc(OC)cc(C(=O)NNC(=O)Cc2cccs2)c1 | -1.43 | –
52 | Cc1ccc(Nc2nc(N)nc(CN3CCN(Cc4ccccc4)CC3)n2)cc1Cl | – | 16.4 µM (active)

Row | Structure (SMILES) | activity change, negative = growth inhibition [%] | Potency
53 | O=C(CCN1C(=O)c2ccncc2C1=O)Nc1ccc2c(c1)OCCO2 | -12.2 | –
54 | NC(=O)Cc1ccc2sc(-c3ccccc3)nc2c1 | -21.5 | –
55 | CCOC(=O)C1=C(C)NC(C)=C(C(=O)OCC)C1c1ccccn1 | 1.59 | –
56 | O=C(O)C1CCC(CNS(=O)(=O)c2ccc(Br)cc2)CC1 (stereo not drawn) | 18.6 | –
57 | Cc1ccnc(N2CCCC(C(=O)Nc3cc(F)ccc3C)C2)n1 (stereo not drawn) | -13 | –
58 | O=C(CN1CCN(c2cccc(Cl)c2)CC1)Nc1ccc(S(=O)(=O)N2CCOCC2)cc1 | – | 8.2 µM (active)
59 | Nn1c(SCc2ccccc2)nnc1C1CCCCC1 | -9.36 | –
60 | CCCCc1ccc(NC(=S)N2CCCC(CO)C2)cc1 (stereo not drawn) | -12.3 | –
61 | CCC(C)C(=O)Nc1ccccc1N1CCN(c2ccc(F)cc2)CC1 (stereo not drawn) | – | 20.6 µM (active)
62 | COc1ccc(OCC(O)CNC(=O)Nc2ccc(Cl)cc2)cc1 (stereo not drawn) | 10.9 | –
63 | Cc1nnc(SCC(=O)Nn2cnnc2)s1 | -9.49 | –
64 | CCOC(=O)CSC1=C(C#N)C(c2sccc2C)CC(=O)N1 (stereo not drawn) | – | 3.55 µM (active)
65 | O=C(NCc1ccco1)c1ccc([N+](=O)[O-])cc1Cl | -0.784 | –
66 | CCCN1CCN(CCCNC(=O)Cn2nc(CC)n3c(cc4occc43)c2=O)CC1 | -3.26 | –
67 | CC(=O)OCC(C)n1c(=O)c2ccccc2n1C(C)=O (stereo not drawn) | -18.2 | –
68 | O=C(Nc1ccc(CSc2ccccc2)cc1)c1ccc(CN2CCOCC2)cc1 | 1.03 | –
69 | O=C(O)CN(Cc1ccco1)S(=O)(=O)c1ccc(F)cc1 | 2.93 | –
70 | COc1ccc(NC(=O)c2cnc(NS(=O)(=O)c3ccccc3)nc2)cc1 | -14.2 | –
71 | CC(C)C(=O)NC(C)c1nnc2n1CCN(Cc1cccc3ncccc13)CC2 (stereo not drawn) | -2.35 | –
72 | O=c1[nH]c2ccc(S(=O)(=O)N3CCCC3)cc2[nH]1 | -28.6 | –
73 | CC(C)c1cc(C(=O)O)on1 | 8.31 | –
74 | CCOc1ccc(S(=O)(=O)N2CCC(C(=O)OCc3ccc(OC)cc3)CC2)cc1 | -10.8 | –
75 | CCNC(=O)c1ccc(OCC(=O)Nc2ccc(F)cc2)c(OC)c1 | -7.12 | –
76 | Cc1c(NC(=O)CSc2nnnn2-c2ccc(C(=O)O)cc2)c(=O)n(-c2ccccc2)n1C | 11.1 | –
77 | COc1ccccc1/C=N/Nc1nc(C)c(C(C)=O)s1 | -11.1 | –
78 | CCCCN(C(=O)C(CCSC)N1C(=O)c2ccccc2C1=O)c1c(N)n(CCC)c(=O)[nH]c1=O (stereo not drawn) | 19 | –

Row | Structure (SMILES) | activity change, negative = growth inhibition [%] | Potency
79 | Cc1ccccc1C(=O)N1CCC(C(=O)Nc2ccc(S(=O)(=O)N(C)C(C)C)cc2)CC1 | – | 20.6 µM (active)
80 | C[C@H](NC(=O)[C@@H]1CCCN1C(=O)[C@@H]1CCCN1C(=O)c1ccccc1)c1ccccc1 | -23.5 | –
81 | Cc1sc2ncnc(N3CCC(C(=O)Nc4nc5ccc(Cl)cc5s4)CC3)c2c1C | – | 7.31 µM (active)
82 | COC(=O)c1ccc(N(CC(=O)NC2CCCC2)C(=O)CNC(=O)c2ccco2)cc1 | -8.13 | –
83 | O=C(COc1ccccc1F)Nc1nc(-c2ccccn2)cs1 | – | 4.61 µM (active)
84 | O=C(C[C@H]1CC[C@@H](NC(=O)c2ccncc2)[C@@H](CO)O1)NCC1CC1 | -1.98 | –
85 | O=C1NC(=O)C2C1C(c1ccc([N+](=O)[O-])cc1)=NN2Cc1ccccc1 (stereo not drawn) | 7.2 | –
86 | CCOC(=O)Cc1cc(=O)[nH]c(/N=C(\N)Nc2ccc(OC)cc2)n1 | -6.58 | –
87 | COc1ccc(NC(=O)C2=CC(c3ccc(OC)c(OC)c3)=NS(=O)(=O)N2C)cc1 | – | 23.1 µM (active)
88 | CCCCCc1ccc(-c2ccc(C(=O)O)cc2)nc1 | -3.48 | –
89 | CC(=O)c1cc(C#N)c(N2CC(C)OC(C)C2)nc1C (stereo not drawn) | 15.6 | –
90 | CCC(C)(C)NC(=O)C(c1ccc(O)cc1)N(Cc1ccco1)C(=O)CCC(=O)Nc1ccccn1 (stereo not drawn) | -15.2 | –
91 | CCC(=O)N1CCc2cc(S(=O)(=O)CCC(=O)N3CCN(c4ccccc4F)CC3)ccc21 | -0.867 | –
92 | Cc1cc(=O)[nH]c(SCC(=O)N2c3ccccc3CC2C)n1 (stereo not drawn) | -13.5 | –
93 | O=C(c1cc(COc2ccc(F)cc2F)on1)N1CCOCC1 | 3.74 | –
94 | Cc1ccsc1C1C(C#N)=C(N)OC2=C1C(=O)CC(C)C2 (stereo not drawn) | 11.3 | –
95 | COc1ccc(CNC(=O)c2ccc(Br)s2)cc1OC | -11.8 | –
96 | O=C(Nc1ccc([N+](=O)[O-])cc1)c1cnn2c1NC(=C1CC1)C=C2C(F)F | -1.42 | –
97 | CC(C)(C)c1ccc(C(=O)NCCC(=O)NCc2ccco2)cc1 | -22.6 | –
98 | CSCCC(NS(=O)(=O)/C=C/c1ccccc1)C(=O)N1CCC(C)CC1 (stereo not drawn) | -17 | –
99 | COc1ccc(C2Sc3ccccc3NC3=C2C(=O)c2ccccc23)c(OC)c1OC (stereo not drawn) | – | 1.84 µM (active)
100 | CCN(CC)c1ccc(S(=O)(=O)N2CCOCC2)cc1NC(=O)CSc1cccc[n+]1[O-] | -9.38 | –
101 | N#CC1(NC(=O)COC(=O)Cc2n[nH]c(=O)c3ccccc23)CCCCC1 | 1.42 | –
102 | CN(CCc1cn[nH]c1)C(=O)CC1C(=O)NCCN1Cc1cccc(Oc2ccccc2)c1 (stereo not drawn) | -12.5 | –
103 | O=C(NNC(=S)NC1CC2CCC1C2)c1ccc(Cl)cc1 (stereo not drawn) | – | 23.1 µM (active)
